# Measurements: PubChem BioAssay (NCATS)
# Results filed as inconclusive are left out. The source made the active and inactive calls. Calls follow the shape of the dose curve; as a rule, active = well fitted inhibition curve with a large enough effect in the signal ratio, with a control signal flat (not every such curve was filed as active); inconclusive = small, poorly fitted or top-dose-only effect, or effect the other way, or a change in a side signal; inactive = no such curve, though single readings can be large or run the other way; the % refers to the signal ratio.
# Target: Peroxisome proliferator-activated receptor delta (Homo sapiens) (UniProt Q03181)
# Sequence (Q03181 whole entry, looked up): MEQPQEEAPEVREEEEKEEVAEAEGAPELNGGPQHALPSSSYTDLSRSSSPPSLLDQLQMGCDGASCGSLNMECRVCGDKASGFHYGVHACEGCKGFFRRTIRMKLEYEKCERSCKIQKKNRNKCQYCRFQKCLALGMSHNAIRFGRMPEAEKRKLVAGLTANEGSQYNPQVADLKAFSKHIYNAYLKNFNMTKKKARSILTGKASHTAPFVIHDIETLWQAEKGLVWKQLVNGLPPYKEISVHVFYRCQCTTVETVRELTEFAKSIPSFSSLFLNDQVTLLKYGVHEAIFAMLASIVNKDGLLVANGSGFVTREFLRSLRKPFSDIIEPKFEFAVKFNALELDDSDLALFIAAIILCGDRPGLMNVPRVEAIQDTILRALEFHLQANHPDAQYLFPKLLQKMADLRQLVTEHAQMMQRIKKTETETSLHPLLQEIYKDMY
# Assay: qHTS assay for small molecule antagonists of peroxisome proliferator-activated receptor delta signaling (AID 588535)
# Conditions: HEK293T PPARd-UAS-bla, beta-lactamase FRET ratio, 18 h; series mostly up to 76.7 µM; activity change, negative = inhibition: at the top concentration
# Excerpt: NIH Chemical Genomics Center [NCGC] U.S. Environmental Protection Agency [EPA] National Institutes of Environmental Health Sciences [NIEHS] National Toxicology Program [NTP] NCGC Assay Overview The Peroxisome proliferator-activated receptors (PPARs) are lipid-activated transcription factors of the nuclear receptor superfamily with three distinct subtypes namely PPAR alpha, PPAR delta (also called PPAR beta) and PPAR gamma. All these subtypes heterodimerizes with Retinoid X receptor (RXR) and have different physiological functions. […] This role of PPAR delta implicates the potential use of its ligands in the treatment of metabolic disorders.
# NCGC Assay Protocol Summary Using a beta-lactamase reporter-gene under control Peroxisome Proliferator-Activated Receptor delta (PPAR-delta) response element, a cell-based assay [GeneBLAzer (PPAR-delta-UAS-bla assay developed by Invitrogen] was used to measure PPAR-delta ligands signaling. GeneBLAzer PPAR-delta-UAS-bla HEK293T cells were used with assay medium containing 2% charcoal/dextran FBS. The assay was performed in clear bottom black Greiner 1536-well plates. Library compounds were measured for their ability to inhibit the reporter gene activity. Compounds were screened in a titration series in 1536-well format. The fluorescence intensity (405 nm excitation, 460/530 nm emission) was measured using an EnVision plate reader. […] Concentration-response titration points for each compound were fitted to the Hill equation yielding concentrations of half-maximal inhibition (IC50) and maximal response (efficacy) values. qHTS protocol for PPAR-delta beta-lactamase assay in antagonist mode [Step] [Parameter] [Value] [Description] 1. Reagent; 5 uL; 4000 cells/well 2. Incubation; 37 C for 5 hrs 3. Compounds; 23 nL; 0.59 nM to 92 uM 4. […] Incubation; 37 C for 18 hrs 7. Detection reagent; 1 uL of CCF4-dye 8. Incubation; RT for 2 hrs 9. Detection; Fluorescence; Envision plate reader
SMILES,"activity change, negative = inhibition",outcome
O=C(NCNC(=O)NC1C(=O)NC(=O)N1CO)NC1C(=O)NC(=O)N1CO (stereo not given),12.8% (inactive),–
O=[N+]([O-])C(Br)(CO)CO,-51.9% (inactive),–
O=C1C2CC=CCC2C(=O)N1SC(Cl)(Cl)Cl (stereo not given),3.09% (inactive),–
O=C/C=C/c1ccccc1,-17.5% (inactive),–
O=C1CCO1,-6.92% (inactive),–
C=CCN=C=S,-16.5% (inactive),–
O=C(O)C(Cl)(Cl)Cl,-16.9% (inactive),–
CCOP(=O)(OCC)O/C(=C/Cl)c1ccc(Cl)cc1Cl,–,inactive
CCCCCl,-4.37% (inactive),–
[O]=[Cr](=[O])([OH])[O][Cr](=[O])(=[O])[OH],-110% (inactive),–
ClC=C(Cl)Cl,–,inactive
CC(C)CCON=O,-24.4% (inactive),–
O=[N+]([O-])c1ccccc1,15.9% (inactive),–
CC(C)(C)c1cc(O)ccc1O,-15.1% (inactive),–
CCOC(=O)c1ccccc1C(=O)OCC,–,inactive
ClC(Cl)(Cl)Cl,3.92% (inactive),–
ClC1C(Cl)C(Cl)C(Cl)C(Cl)C1Cl (stereo not given),–,inactive
N#CN,18% (inactive),–
CCCCCCCCOC(=O)c1ccccc1C(=O)OCCCCCCCC,–,inactive
Clc1ccccc1Cl,3.12% (inactive),–
